# Assay outcomes deposited in PubChem BioAssay by National Center for Advancing Translational Sciences (NCATS).
# PLK1 PBD inh = blocks phosphopeptide binding to human PLK1 polo-box domain | Plk1 PBD binding of FITC phosphopeptide, fluorescence polarization | Potency, µM, for inactives: max response, negative = inhibition, hits mostly inhibitors | 2.8% of 360,000 active; further: series mostly up to about 57 µM; on the % scale 0 is the no-effect control and ±100 the full control effect; nearly all actives have a fitted effect of over 65% in size
# Target sequence (P53350 whole entry, looked up, the tested form may be a part): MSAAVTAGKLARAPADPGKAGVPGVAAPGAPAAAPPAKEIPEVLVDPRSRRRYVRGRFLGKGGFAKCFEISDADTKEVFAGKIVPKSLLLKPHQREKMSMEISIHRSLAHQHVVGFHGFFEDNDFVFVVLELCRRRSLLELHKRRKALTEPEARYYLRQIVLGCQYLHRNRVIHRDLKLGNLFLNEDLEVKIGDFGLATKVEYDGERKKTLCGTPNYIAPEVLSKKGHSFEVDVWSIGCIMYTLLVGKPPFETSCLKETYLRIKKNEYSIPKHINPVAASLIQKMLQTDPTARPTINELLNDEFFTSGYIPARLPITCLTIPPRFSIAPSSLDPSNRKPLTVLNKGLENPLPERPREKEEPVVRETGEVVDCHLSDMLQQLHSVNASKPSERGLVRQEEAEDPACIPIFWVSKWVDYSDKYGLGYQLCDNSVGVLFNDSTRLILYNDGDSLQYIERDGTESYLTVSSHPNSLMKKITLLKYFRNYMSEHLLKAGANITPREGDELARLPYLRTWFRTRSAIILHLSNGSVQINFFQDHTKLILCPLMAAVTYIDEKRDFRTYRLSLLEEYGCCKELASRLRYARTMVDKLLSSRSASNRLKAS
# VDR inhibitor = blocks the human vitamin D receptor; 0.93% of 400,000 active; Potency, µM, for inactives: max response, negative = inhibition, usual class: inhibitors; VDR-SRC2-3 peptide fluorescence polarization, 2 h; AID 504847; further: on the % scale 0 is the no-effect control and ±100 the full control effect
#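 Fluorescence polarization assay of small-molecule disruption of VDR binding to coregulator peptide SRC2-3. Compounds and controls pin-transferred, then read after 2 h incubation at ambient room temperature.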
# BAZ2B inh = BAZ2B (human) inhibition | Potency, µM (top dose mostly 114 µM), inactives show at the highest dose activity change, negative = inhibition, actives largely listed as inhibitors | Q9UIF8 | AlphaScreen BAZ2B-H3K14Ac peptide displacement | 4.4% of 360,000 active | AID 504333; further: on the % scale 0 is the no-effect control and ±100 the full control effect; nearly all actives have a fitted effect of over 60% in size
#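 In this displacement format the biotinylated H3(5-23) peptide acetylated at Lys14 serves as ligand at 50 nM, with BAZ2B at 50 nM in PBS pH 7.4 containing 0.01% Tween-20. Donor and acceptor beads are 10 ug/mL final.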
# L3MBTL1 block = inhibitors of human L3MBTL1; Q9Y468; AlphaScreen L3MBTL1–H3K9me1 peptide binding; Potency, µM (top dose mostly 57.1 µM), for inactives: at the highest dose activity, negative = inhibition, hits mostly inhibitors; 0.66% of 230,000 active; further: on the % scale 0 is the no-effect control and ±100 the full control effect; nearly all actives have a fitted effect of over 60% in size
#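 First, the protein-peptide complex forms for 30 min at room temperature (L3MBTL1 50 nM, biotinylated H3K9me1 peptide 75 nM). Next, compounds are pin-transferred and incubated 30 min. Finally, AlphaScreen beads are added and read after 30 min.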
# HP1b binding inh = inhibitors of HP1-beta chromodomain binding to methylated histone tails. P83916. Potency, µM (doses to about 114 µM), without a hit: top-dose activity change, negative = inhibition, most hits filed as inhibitors. AlphaScreen HP1-beta / biotin-H3K9me3 peptide binding. 0.56% of 390,000 active. AID 540317; further: nearly all actives have a fitted effect of over 70% in size
#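 HP1-beta protein (50 nM final) preincubated 30 min at room temperature with biotinylated H3(1-18)K9me3 peptide (50 nM) in PBS pH 7.4, 0.01% Tween-20, then compound added for 30 min. AlphaScreen streptavidin donor/nickel chelate acceptor beads (10 ug/mL final), 30 min dark, luminescence read.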
# JMJD2A Tudor = inhibitors of human JMJD2A Tudor domain. Potency, µM (top dose mostly 114 µM), for inactives: at the top dose activity change, negative = inhibition, most hits filed as inhibitors. AlphaScreen JMJD2A-Tudor / H3K4me3 peptide binding. O75164. 4.4% of 390,000 active; further: on the % scale 0 is the no-effect control and ±100 the full control effect; nearly all actives have a fitted effect of over 50% in size
# * = called active by the depositor; u = inconclusive; x = not tested or not shown; [ ] = remark or other dose. This is a sample that favours compounds with a hit; in the whole collection about 6.9% have one here. The call rests on the fitted dose curve; in most records, active means well fitted curve in the direction sought with a large enough effect; inconclusive means small, poorly fitted or top-dose-only effect, or another doubt; inactive means no such curve, though single readings can be large; an effect the other way counts as inactive or inconclusive. Potency means the concentration at half of the fitted maximal effect.
SMILES,PLK1 PBD inh,VDR inhibitor,BAZ2B inh,L3MBTL1 block,HP1b binding inh,JMJD2A Tudor
O=C(c1ccc(N2CCOCC2)cc1)N1CCCC(Nc2ccccc2)C1 (stereo not drawn),9.5µM*,u,-9%,x,26%,u
CN(C)/C=C1/NC(=S)NC1=O,-5%,4%,-8%,10%,89µM*,8.9µM*
O=c1[nH]c(=S)[nH]c(-c2ccccc2)c1Cc1c(O)ccc2ccccc12,x,22µM*,x,x,x,x
Cn1nc(C(C)(C)C)cc1C(=O)N1CCC(C)(C(=O)NS(=O)(=O)C2CC2)C1 (stereo not drawn),3%,x,x,x,x,x
CCNc1nc(NCC)nc(OCC(=O)O)n1,-2%,1%,-28%,x,6%,-12%
c1ccc2c(CN3CCCCC3)csc2c1,-3%,-1%,-5%,3%,29%,-2%
COc1ccc(Br)cc1/C=N/N1CCN(Cc2ccccc2Cl)CC1,-7%,u,u,8%[2.29 µM],-26%,40µM*
O=C(/C=C/c1cccs1)NC(=S)NNC(=O)c1ccccc1O,-22%,-12%,u,35µM*,6%,79µM*
COc1ccc(OCc2ccc(-c3nc(C#N)c(N4CCN(c5cccc(Cl)c5)CC4)o3)o2)cc1,x,11%,-29%,x,28%,-17%
C=CCOc1c(CNc2ccc3[nH]c(=O)[nH]c3c2)cccc1OC,27µM*,-1%,-7%,-1%,u,45µM*
Cc1cc2c(c(SCC(=O)N(C)c3ccccc3)n1)C(=O)OC2,-1%,0%,-4%,-1%,19%,8%
COc1ccccc1CNC(=O)c1ccc(CSc2nc3ccncc3n2Cc2cccc(F)c2)cc1,x,7%,-12%,x,51%,-15%
O=C1CNC(=O)N1CC(=O)N1CCCc2ccccc21,-6%,0%,6%,x,25%,-2%
Cc1cccc(NC(=O)c2ccc(C(=O)Nc3cccc(C)c3C)cc2)c1C,x,49%,3%,x,-10%,-20%
Cc1cc(/C=C2/C(=O)NN(c3ccccc3)C2=O)c(C)n1-c1cccc(O)c1,-24%,11%,u,u,-6%,-32%
Cc1cc(O)c(Sc2ncn[nH]2)cc1NS(=O)(=O)c1ccc(Cl)cc1,1%,-2%,-20%,-8%,27%,-17%
CC1CCN(c2nc3ccc(C(=O)NCCCN4CCCCC4C)cc3s2)CC1 (stereo not drawn),-1%,-9%,-17%,-8%,23%,-23%
COCCCNCCOc1ccc(C(C)(C)c2ccccc2)cc1,-2%,8%,u,9%,9%,18µM*
COc1ccc(C(=O)/C(C#N)=N/Nc2cccc([N+](=O)[O-])c2)cc1,u,12%,40µM*,-28%,u,u
CC1CCN(CCCNC(=O)c2cc3sccc3n2C)CC1,-2%,-6%,8%,-8%,16%,-27%
COc1cccc([C@@H]2CC=C(C(=O)O)[C@H](c3ccccc3F)N2S(=O)(=O)c2ccc(C)cc2)c1,3%,6%,79µM*,-28%,53%,-6%
C#CCOCCOCCOCCNc1nc(N2CCN(C(=O)[C@H](CCCCN)n3cc([C@@H](N)CO)nn3)CC2)nc(N2CCN(C(=O)[C@H](CCCCN)n3cc([C@@H](N)CC(C)C)nn3)CC2)n1,-19%,-6%,x,1%,22%,56µM*
Cc1[nH]c2ccccc2c1C(=O)CSc1ccc(Cl)cc1,12µM*,u,-25%,-1%[11.4 µM],u,22µM*
CC(=O)OCC1OC(n2ccc3ccccc32)C(OC(C)=O)C(OC(C)=O)C1OC(C)=O (stereo not drawn),27µM*,-3%,5%,x,-13%,-15%[11.4 µM]
COc1ccc(CCC(=O)NNC(=O)c2ccc(OC)cc2)cc1,-6%,11%,7%,x,-4%,-10%
COc1cc2c(cc1OC)C1N(CC2)C(=O)CCC12C(=O)CCCC2=O (stereo not drawn),x,71µM*,x,x,x,x
O=c1[nH]c(-c2ccccn2)nc2ccccc12,3%,22%,45µM*,u,40%,56µM*
